Screen size: about 5,500 compounds; about 2,000 (36%) were called active. About 18% were inconclusive and are not listed. Rule as the data show it: active = normalized growth mostly below about 0.91 (no sharp cut-off); inconclusive = no clear call, values can overlap the other calls; inactive = mostly above about 0.92. The list shows a part of the results.
Experiment: chemical genetic growth profiling, strain panel (AID 1159580);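 also: tested at 20 µM; growth read once vehicle control cultures reached saturation at 30 °C; 1 = growth at the plate median or of vehicle wells; lower values mean less growth of the strain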
Settings: growth OD
[1] = S. cerevisiae deletion strains, locus YDL101C, strain DUN1, active compounds read low
[2] = S. cerevisiae deletion strains, locus YHR030C, strain SLT2, active compounds read low

Measured: normalized growth

COc1ccc(/C=C(\C#N)c2nc3ccccc3[nH]2)cc1OC
inactive: S. cerevisiae deletion strains, locus YAL013W, strain DEP1, active compounds read low 0.947 | S. cerevisiae deletion strains, locus YBR229C, strain ROT2, active compounds read low 0.947 | [1] 0.961 | S. cerevisiae deletion strains, locus YDL134C, strain PPH21, active compounds read low 0.942 | S. cerevisiae deletion strains, locus YDR150W, strain NUM1, active compounds read low 0.934 | S. cerevisiae deletion strains, locus YEL061C, strain CIN8, active compounds read low 0.921 | S. cerevisiae deletion strains, locus YGR078C, strain PAC10, active compounds read low 0.948 | [2] 0.703 | S. cerevisiae deletion strains, locus YHR087W, strain rtc3, active compounds read low 0.912 | S. cerevisiae deletion strains, locus YJR043C, strain POL32, active compounds read low 0.959 | S. cerevisiae deletion strains, locus YLR039C, strain RIC1, active compounds read low 0.817 | S. cerevisiae deletion strains, locus YLR058C, strain SHM2 (second series), active compounds read low 0.957 | S. cerevisiae deletion strains, locus YLR262C, strain YPT6, active compounds read low 0.851 | S. cerevisiae deletion strains, locus YML094W, strain GIM5, active compounds read low 0.909 | S. cerevisiae deletion strains, locus YMR219W, strain ESC1, active compounds read low 0.971 | S. cerevisiae deletion strains, locus YMR263W, strain SAP30, active compounds read low 0.956 | S. cerevisiae deletion strains, locus YNL153C, strain GIM3, active compounds read low 0.975 | S. cerevisiae deletion strains, locus YNL298W, strain CLA4 (second series), active compounds read low 0.856 | S. cerevisiae deletion strains, locus YNL322C, strain KRE1, active compounds read low 0.95 | S. cerevisiae deletion strains, locus YNR030W, strain Alg12, active compounds read low 0.906 | S. cerevisiae deletion strains, locus YPL055C, strain LGE1, active compounds read low 0.885 | S. cerevisiae deletion strains, locus YPR135W, strain CTF4, active compounds read low 0.759 | S. cerevisiae strains, strain wild type, active compounds read low 0.94
active: S. cerevisiae deletion strains, locus YJR075W, strain HOC1, active compounds read low 0.859 | S. cerevisiae deletion strains, locus YLR085C, strain ARP6, active compounds read low 0.499 | S. cerevisiae deletion strains, locus YMR307W, strain GAS1, active compounds read low 0.609 | S. cerevisiae deletion strains, locus YOL006C, strain TOP1, active compounds read low 0.725 | S. cerevisiae deletion strains, locus YPL241C, strain CIN2, active compounds read low 0.857

O=C(OCc1ccc(Oc2ccc(Cl)cc2Cl)c([N+](=O)[O-])c1)c1ccc([N+](=O)[O-])o1
inactive: S. cerevisiae deletion strains, locus YAR019C, strain CDC15, active compounds read low 0.98 | S. cerevisiae deletion strains, locus YBL105C, strain PKC1, active compounds read low 0.975 | S. cerevisiae deletion strains, locus YBR135W, strain CKS1, active compounds read low 0.981 | S. cerevisiae deletion strains, locus YBR136W, strain MEC1, active compounds read low 0.961 | S. cerevisiae deletion strains, locus YBR160W, strain CDC28, active compounds read low 0.97 | S. cerevisiae deletion strains, locus YDL017W, strain CDC7, active compounds read low 0.979 | S. cerevisiae deletion strains, locus YDL028C, strain MPS1, active compounds read low 0.958 | [1] 0.98 | S. cerevisiae deletion strains, locus YDL108W, strain KIN28, active compounds read low 0.969 | S. cerevisiae deletion strains, locus YDL132W, strain cdc53, active compounds read low 0.974 | S. cerevisiae deletion strains, locus YDL214C, strain PRR2, active compounds read low 1.01 | S. cerevisiae deletion strains, locus YDR052C, strain DBF4, active compounds read low 0.99 | S. cerevisiae deletion strains, locus YDR054C, strain cdc34, active compounds read low 0.968 | S. cerevisiae deletion strains, locus YDR226W, strain ADK1, active compounds read low 0.97 | S. cerevisiae deletion strains, locus YDR477W, strain SNF1, active compounds read low 0.971 | S. cerevisiae deletion strains, locus YER123W, strain YCK3, active compounds read low 0.987 | S. cerevisiae deletion strains, locus YER133W, strain GLC7, active compounds read low 0.995 | S. cerevisiae deletion strains, locus YFL009W, strain cdc4, active compounds read low 0.956 | S. cerevisiae deletion strains, locus YFL029C, strain CAK1, active compounds read low 0.978 | S. cerevisiae deletion strains, locus YFR003C, strain YPI1, active compounds read low 0.985 | S. cerevisiae deletion strains, locus YFR019W, strain FAB1, active compounds read low 0.99 | S. cerevisiae deletion strains, locus YFR028C, strain CDC14, active compounds read low 0.969 | S. cerevisiae deletion strains, locus YGR040W, strain KSS1, active compounds read low 0.977 | S. cerevisiae deletion strains, locus YGR052W, strain FMP48, active compounds read low 1.07 | S. cerevisiae deletion strains, locus YGR092W, strain DBF2, active compounds read low 0.957 | [2] 0.916 | S. cerevisiae deletion strains, locus YHR079C, strain IRE1, active compounds read low 0.997 | S. cerevisiae deletion strains, locus YHR082C, strain KSP1, active compounds read low 1.04 | S. cerevisiae deletion strains, locus YHR205W, strain SCH9, active compounds read low 0.93 | S. cerevisiae deletion strains, locus YIL147C, strain SLN1, active compounds read low 0.977 | S. cerevisiae deletion strains, locus YJL095W, strain BCK1, active compounds read low 0.993 | S. cerevisiae deletion strains, locus YJL128C, strain PBS2, active compounds read low 0.896 | S. cerevisiae deletion strains, locus YJL157C, strain FAR1, active compounds read low 0.987 | S. cerevisiae deletion strains, locus YJR016C, strain ILV3, active compounds read low 0.982 | S. cerevisiae deletion strains, locus YJR066W, strain TOR1 (second series), active compounds read low 0.971 | S. cerevisiae deletion strains, locus YJR066W, strain TOR1, active compounds read low 0.972 | S. cerevisiae deletion strains, locus YKL048C, strain ELM1, active compounds read low 0.991 | S. cerevisiae deletion strains, locus YKL067W, strain YNK1, active compounds read low 1 | S. cerevisiae deletion strains, locus YKL101W, strain HSL1, active compounds read low 0.983 | S. cerevisiae deletion strains, locus YKL193C, strain SDS22, active compounds read low 0.986 | S. cerevisiae deletion strains, locus YKL203C, strain TOR2, active compounds read low 1.07 | S. cerevisiae deletion strains, locus YLR113W, strain HOG1, active compounds read low 0.999 | S. cerevisiae deletion strains, locus YLR133W, strain CKI1, active compounds read low 0.985 | S. cerevisiae deletion strains, locus YLR403W, strain SFP1, active compounds read low 0.962 | S. cerevisiae deletion strains, locus YML070W, strain DAK1, active compounds read low 1 | S. cerevisiae deletion strains, locus YMR001C, strain CDC5, active compounds read low 0.97 | S. cerevisiae deletion strains, locus YMR205C, strain PFK2 (second series), active compounds read low 1.01 | S. cerevisiae deletion strains, locus YMR277W, strain FCP1, active compounds read low 0.966 | S. cerevisiae deletion strains, locus YNL006W, strain LST8, active compounds read low 0.986 | S. cerevisiae deletion strains, locus YNL020C, strain ARK1, active compounds read low 0.996 | S. cerevisiae deletion strains, locus YNL161W, strain CBK1, active compounds read low 0.987 | S. cerevisiae deletion strains, locus YNL183C, strain NPR1, active compounds read low 1.07 | S. cerevisiae deletion strains, locus YNL207W, strain RIO2, active compounds read low 0.982 | S. cerevisiae deletion strains, locus YNL222W, strain SSU72, active compounds read low 0.976 | S. cerevisiae deletion strains, locus YNL307C, strain MCK1 (second series), active compounds read low 0.987 | S. cerevisiae deletion strains, locus YOL078W, strain AVO1, active compounds read low 0.985 | S. cerevisiae deletion strains, locus YOL136C, strain PFK27, active compounds read low 1 | S. cerevisiae deletion strains, locus YOR061W, strain CKA2, active compounds read low 0.975 | S. cerevisiae deletion strains, locus YOR119C, strain RIO1, active compounds read low 1.03 | S. cerevisiae deletion strains, locus YOR231W, strain MKK1, active compounds read low 0.957 | S. cerevisiae deletion strains, locus YOR329C, strain SCD5, active compounds read low 0.982 | S. cerevisiae deletion strains, locus YPL031C, strain PHO85, active compounds read low 0.974 | S. cerevisiae deletion strains, locus YPL153C, strain RAD53, active compounds read low 0.976 | S. cerevisiae deletion strains, locus YPL204W, strain HRR25, active compounds read low 0.983 | S. cerevisiae deletion strains, locus YPL209C, strain IPL1, active compounds read low 0.983 | S. cerevisiae deletion strains, locus YPL256C, strain CLN2, active compounds read low 0.993 | S. cerevisiae deletion strains, locus YPR025C, strain CCL1, active compounds read low 0.979 | S. cerevisiae deletion strains, locus YPR106W, strain ISR1, active compounds read low 0.972 | S. cerevisiae deletion strains, locus YPR111W, strain DBF20, active compounds read low 0.958 | S. cerevisiae deletion strains, strain NNK1, active compounds read low 0.983 | S. cerevisiae deletion strains, strain TSCII, active compounds read low 0.968
